# Rows were chosen to be rich in hits. Some 2.2% of all compounds tested hit in one or more screens of this group.
# ADAM17 inh: ADAM17 inhibitors, primary screen, biochemical, QFRET; recombinant ADAM17, EDANS/DABCYL FRET peptide cleavage; inhibition, % at 6.95 µM; hit rate 0.83% among 370,000; AID 720648, 2013;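 active means inhibition above the mean of compounds lying between control limits plus 3 SD, set per campaign, cut at about 8.5% in these data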;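 further: 0% = DMSO-only wells as the low control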
# KLK7 zymogen act: proKLK7 zymogen activators, primary screen, biochemical, fluorescence intensity | Kallikrein-7 (Homo sapiens), P49862 | purified proKLK7, EDANS-DABCYL substrate fluorescence; 100% is mature enzyme control, 0% vehicle | activation, % at 7 µM | hit rate 0.9% among 370,000 | AID 652039, 2013;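 active means activation above the mean of all tested compounds plus 3 SD, computed per campaign excluding outliers beyond control limits, cut at about 13% in these data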
# NPR1 activator: GC-A stimulated cGMP production enhancers – HEK293 GC-A cells, cGMP TR-FRET, EC30 ANP, primary screen | hit rate 0.14% among 370,000 | Atrial natriuretic peptide receptor 1 (Homo sapiens), P16066 | 0% at EC30 ANP, 100% saturating ANP | activation, % at 10 µM; in the data active means activation above about 40%
# ADAM10 inh: human ADAM10 inhibitors, primary screen, biochemical, QFRET, HTS. Disintegrin and metalloproteinase domain-containing protein 10 (Homo sapiens), O14672. recombinant ADAM10, EDANS/DABCYL FRET peptide cleavage, 3 h. inhibition, % at 7 µM. hit rate 0.62% among 370,000;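 active means inhibition above a per-campaign cutoff equal to the mean of compounds falling between control-based bounds plus 3 SD, cut at about 20% in these data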;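 further: 0% = DMSO wells while the 100% control is not disclosed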
# GC-B act: human GC-B receptor activators, primary screen, HEK293 GC-B cells, cGMP TR-FRET, EC30 CNP; hit rate 0.11% among 370,000; 0% at EC30 CNP, 100% saturating CNP; activation, % at 10 µM;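 active means activation at 10 µM reaching about 35% in either raw or pattern-adjusted values, limit read from the data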
# Target sequence (P20594 whole entry, looked up): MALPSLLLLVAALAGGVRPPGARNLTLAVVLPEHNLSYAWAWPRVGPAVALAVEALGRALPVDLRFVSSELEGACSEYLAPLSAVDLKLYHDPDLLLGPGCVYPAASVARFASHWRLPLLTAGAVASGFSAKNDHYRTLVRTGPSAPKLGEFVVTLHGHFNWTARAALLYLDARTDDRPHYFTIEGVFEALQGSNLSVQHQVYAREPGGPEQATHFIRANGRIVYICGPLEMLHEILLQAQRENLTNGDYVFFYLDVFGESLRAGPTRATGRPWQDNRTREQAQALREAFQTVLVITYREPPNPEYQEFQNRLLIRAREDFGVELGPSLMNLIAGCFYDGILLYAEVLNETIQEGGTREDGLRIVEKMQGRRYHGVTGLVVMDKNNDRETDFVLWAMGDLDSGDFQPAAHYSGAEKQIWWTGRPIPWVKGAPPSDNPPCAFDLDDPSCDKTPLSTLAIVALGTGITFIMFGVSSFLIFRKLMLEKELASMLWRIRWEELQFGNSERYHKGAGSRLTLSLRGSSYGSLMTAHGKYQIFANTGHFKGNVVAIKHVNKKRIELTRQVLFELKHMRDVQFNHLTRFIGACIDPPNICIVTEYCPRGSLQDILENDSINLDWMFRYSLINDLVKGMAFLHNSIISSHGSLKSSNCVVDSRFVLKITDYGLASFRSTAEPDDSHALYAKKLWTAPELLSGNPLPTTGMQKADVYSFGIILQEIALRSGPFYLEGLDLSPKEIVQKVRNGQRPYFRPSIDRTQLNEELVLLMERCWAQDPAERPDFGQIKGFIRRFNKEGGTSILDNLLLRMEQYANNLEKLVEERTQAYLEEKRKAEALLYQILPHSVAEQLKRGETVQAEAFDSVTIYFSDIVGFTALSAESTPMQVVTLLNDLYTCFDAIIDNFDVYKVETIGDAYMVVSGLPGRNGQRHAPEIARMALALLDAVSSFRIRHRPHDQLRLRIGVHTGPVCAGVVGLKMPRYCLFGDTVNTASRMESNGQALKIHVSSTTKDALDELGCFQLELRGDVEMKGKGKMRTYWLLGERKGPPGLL
# ADAM10 confirm: human ADAM10 inhibitors, confirmation, biochemical, QFRET, triplicate; ADAM10 QFRET peptide cleavage, EDANS fluorescence; AID 743208, 2013; shares compounds with ADAM10 inh; hit rate 1% among 2,100; inhibition, % at 6.95 µM;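 active means inhibition above about 20% chosen separately for each screening run, limit read from the data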;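 further: 0% = DMSO wells and 100% = marimastat wells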
# ADAM17 ctr: ADAM17 inhibitors, counter-screen for ADAM10 exosite inhibitor project, biochemical, QFRET, high throughput; AID 743214, 2013; ADAM17 QFRET peptide cleavage, EDANS fluorescence; shares compounds with ADAM10 inh; inhibition, % at 6.95 µM; hit rate 0.5% among 2,100;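 active means mean triplicate inhibition above the solvent-only control wells' mean plus 3 SD, cut at about 12% in these data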;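 further: 0% = DMSO wells and 100% = marimastat wells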
# ADAM10 ctr: ADAM10 inhibitors, counter-screen for ADAM17 exosite inhibitor project, biochemical, FRET, human ADAM10; recombinant ADAM10, EDANS/DABCYL FRET peptide cleavage, 3 h; inhibition, % at 6.95 µM; shares compounds with ADAM17 inh; hit rate 47% among 2,900; AID 743256, 2014;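 active means mean inhibition over the triplicate runs exceeds the activity threshold set in the earlier primary screen, cut at about 20% in these data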;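 further: 0% = DMSO wells and 100% = marimastat wells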
# ADAM17 confirm: ADAM17 inhibitors, hit retest, confirmation, biochemical, QFRET peptide cleavage | inhibition, % at 6.95 µM | AID 743257, 2014 | shares compounds with ADAM17 inh | recombinant ADAM17, EDANS/DABCYL QFRET peptide cleavage | hit rate 65% among 2,900;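 active means mean inhibition across replicates above the hit cutoff set in the primary screen, cut at about 8.5% in these data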;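 further: 0% = DMSO wells and 100% = marimastat wells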
# * hit, by the source's call; . = no result given.
SMILES,ADAM17 inh,KLK7 zymogen act,NPR1 activator,ADAM10 inh,GC-B act,ADAM10 confirm,ADAM17 ctr,ADAM10 ctr,ADAM17 confirm
COc1cc(C(=O)NNC(=O)c2ccc3c(c2)OCCO3)cc(OC)c1OC,-8,-1,0,-30,5,.,.,.,.
CC[C@]12c3[nH]c4ccccc4c3CCN1C(=O)C(CC(=O)NCCCOC)C[C@@H]2C(=O)N1CCN(C(=O)C2CC2)CC1 (stereo not given in full),3,0,3,9,-2,.,.,.,.
CCC(=O)Nc1ccc2c(c1)C(=O)N(C)[C@@H]1CC[C@@H](CC(=O)NCc3ccc(OC)cc3)O[C@H]1CO2,-5,0,3,-12,4,.,.,.,.
O=C(Nc1cnn(Cc2ccccc2)c1)c1cc2nc(-c3ccco3)cc(C(F)(F)F)n2n1,-1,0,4,-8,-4,.,.,.,.
Cc1ccc(C2CN(C)C3(C(=O)Nc4ccccc43)C23COc2ccccc2C3=O)cc1 (stereo not given),9.6*,0,-15,27*,-15,7,3,35*,19*
CCc1ccc(C2NC(=S)NC3=C2C(=O)CC(C)(C)C3)cc1 (stereo not given),-7,-1,14,-35,6,.,.,.,.
CC(C)C1C(=O)N(Cc2cn(CC3CCCCC3)nn2)CCS(=O)(=O)N1Cc1ccc(-c2ccccc2)cc1 (stereo not given),11*,0,-6,22*,-1,14,3,38*,15*
COc1ccc(C(=O)Nc2ccc(Cl)c(S(=O)(=O)Nc3ccccc3OC)c2)cc1,13*,0,-6,21*,-1,4,2,40*,23*
CCCCCOC(=O)Nc1ccc(S(=O)(=O)Nc2cccc([N+](=O)[O-])c2)cc1,11*,1,-6,27*,1,3,2,24*,13*
Cc1ccc(-n2nnnc2SCC(=O)c2cc(C)n(-c3cc(C)on3)c2C)c(C)c1,15*,0,-2,24*,1,3,2,19,11*
Cc1noc(C)c1COc1ccc(C(=O)OCC(=O)Nc2ccc3ccccc3c2)cc1,8.8*,-1,-1,20*,0,9,3,33*,19*
CCCCN(C)c1c2c(nc3ncnn13)CCCC2,2,0,2,2,-4,.,.,.,.
CCOC(=O)c1ccc(NC(=O)Cn2nnc(-c3ccccc3C)n2)cc1,10*,0,-2,22*,1,6,1,41*,24*
Cc1ccc(S(=O)(=O)N(C)C[C@@H]2OCc3ccccc3-c3c(n(C)c4ccccc34)C(=O)N([C@H](C)CO)C[C@@H]2C)cc1,12*,0,-6,27*,6,9,2,39*,21*
O=C(CSc1nnc(-c2ccco2)c(-c2ccco2)n1)c1ccccc1,9.0*,-1,-5,27*,1,4,2,-11,-1
Cc1cc(N2CCCCC2)nc(SCc2ccc(C#N)cc2)n1,8.6*,1,-17,26*,-7,3,0,20*,13*
COC(=O)C/C=C/[C@@H](C)[C@H](NC(=O)OCC(Cl)(Cl)Cl)c1ccc(-c2ccccc2)cc1,3,0,1,7,-11,.,.,.,.
COc1ccc(NC(=O)CC2C(=O)N(C)C(=S)N2CCc2ccc(F)cc2)cc1 (stereo not given),12*,1,-2,21*,-1,1,0,25*,14*
C=CCOC(=O)N[C@H](c1ccc2ccccc2c1)[C@H](C)/C=C/CC(=O)OC,-3,0,-2,-1,-12,.,.,.,.
O=C(CNc1cc(S(=O)(=O)N2CCCC2)ccc1OCC(F)(F)F)Nc1ccc(SC(F)F)cc1,16*,1,2,20*,-6,1,2,35*,20*
CC1(C(=O)N2CC3(CC(c4cccc(NC(=O)COc5ccc(Cl)cc5)c4)=NO3)C[C@@H]2C(N)=O)CC1 (stereo not given in full),-2,1,1,4,3,.,.,.,.
NS(=O)(=O)c1cccc(NC(=O)/C=C/c2cccs2)c1,0,0,-2,2,-6,.,.,.,.
Cc1ccc(C(=O)NNC(=S)NC(=O)c2ccc(Cl)cc2)cc1,12*,0,0,20*,1,1,1,13,7
COc1ccc(-c2csc(=Nc3c(C)n(C)n(-c4ccccc4)c3=O)n2C(C)(C)C)cc1,0,0,-7,-1,-3,.,.,.,.
COc1cc(CN2CCN(c3cccc(C)c3C)CC2)cc(Br)c1O,9.8*,0,-5,24*,-4,3,2,22*,11*
CC(C)CC1C(=O)N(Cc2cn(CCC3OCCO3)nn2)CCS(=O)(=O)N1Cc1ccc(-c2ccc(F)cc2)cc1 (stereo not given),11*,0,14,25*,-3,7,3,31*,17*
C=CCC[C@H](Cc1ccc(F)cc1)C(=O)OC[C@H](Cc1c[nH]c2ccccc12)NC(=O)[C@@H](CC=C)CC(=O)N(CCO)Cc1ccccc1,14*,0,-4,27*,-3,9,3,40*,20*
CC(C)CN1C(=O)C[C@@]2(C(=O)N(C)c3ccc(NC(=O)c4cc(F)ccc4F)cc32)C1c1ccccc1 (stereo not given in full),-2,0,0,2,-4,.,.,.,.
